# Screening results deposited in PubChem BioAssay by several laboratories.
# TWEAK Fn14 block – inhibitors of TWEAK-Fn14 signaling, primary screen, luciferase reporter cells, uHTS; 2% of 360,000 active; inhibition, % at 10 µM; TWEAK-stimulated Fn14 reporter cells, luciferase luminescence, 8 h; in the data active = inhibition above about 50%
# LGR2 antag – inhibitors of bursicon-induced LGR2 CRE-luciferase signal, primary screen, cell-based, HEK293, CRE-luciferase reporter, bursicon stimulation; Drosophila bursicon receptor LGR2 (rickets); bursicon-stimulated, 4 h; inhibition, % at 9.99 µM; 0.35% of 380,000 active; AID 720647, 2013;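 active = drop in luminescence signal, shown as inhibition above about 50% in the replicate tests, limit read from the data, passing the limit was not always enough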;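 note: agonist challenge used bursicon conditioned medium at about half maximal strength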
# TROY signal inh – inhibitors of TROY-driven NF-kB signaling, primary screen, Q293 LMP1-TROYcd cells, NF-kB luciferase, uHTS. inhibition, % at 10 µM. Q293 LMP1-TROYcd NF-kB luciferase reporter, 4 h. AID 1347056, 2019. 0.98% of 360,000 active;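 active = compounds whose plate-normalised and pattern-corrected inhibition of the luciferase reporter signal at the single screening dose is 50% or more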
# HSP90 refold inh – HSP90 inhibitors, primary screen, cell lysate, luminescence; Heat shock protein HSP 90 (rabbit reticulocyte lysate; luciferase refolding); Rabbit reticulocyte lysate, luciferase refolding luminescence, 3 h; 0.91% of 290,000 active; inhibition, % at 5.6 µM; AID 1789, 2009;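 active = inhibition above the screen-wide mean plus 3 SD, computed separately per campaign, cut at about 16% in these data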;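 note: 0% = DMSO wells and 100% = 60 µM geldanamycin wells; inhibitors lower the luminescence because luciferase stays unfolded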
# * marks the source's active call; other numbers are inactive results; . = not tested or not shown; ! = not active in a repeat. An excerpt weighted towards active compounds, which were near 2.2% of everything screened.
SMILES,TWEAK Fn14 block,LGR2 antag,TROY signal inh,HSP90 refold inh
CCN(CC)c1ccc(-c2nnc(SCC(=O)Nc3ccccc3C#N)n2-c2ccccc2)cc1,75*,.,.,2
Cc1ccccc1C(=O)O/N=C(\N)c1ccc([N+](=O)[O-])cc1,-13,-34,-15,-3
CN1CCN(C(=O)/C(=C/c2ccc([N+](=O)[O-])cc2)NC(=O)c2ccccc2)CC1,54*,-7,3,-4
CCCS(=O)(=O)c1nnnn1-c1cccc(OC)c1,69*,.,52*,1
CCCCOCCCNc1ncnc2c1[nH]c1ccccc12,60*,.,38,8
O=C(CCNS(=O)(=O)c1ccc(Br)cc1)Nc1cccc(F)c1,99*,-5,4,-5
CC1Oc2ccccc2C=C1/C=N/NC(=O)[C@@H](C)NC(=O)OC(C)(C)C (stereo partly drawn),26,12,66*,0
CC(=O)N1[C@@H]2c3ccc(-c4ccccc4)c(=O)n3C[C@@H]2[C@@H](CO)[C@@H]1C(=O)NCc1ccccc1Cl,.,-7,.,.
C[C@H]1CN([C@@H](C)CO)C(=O)c2cccc(NS(=O)(=O)c3ccc(F)cc3)c2O[C@@H]1CN(C)S(=O)(=O)c1ccccc1,.,6,.,.
CC(=O)Oc1cc2cccc(OC(C)=O)c(=O)c2c(OC(C)=O)c1OC(C)=O,84*,.,34,0
COCC#Cc1ccc([C@H]2[C@@H](CO)N3C(=O)CN(C(=O)c4cccnc4)C[C@@H]23)cc1,.,0,.,.
CC(C)NC(=O)Nc1ccc2c(c1)C(=O)N([C@@H](C)CO)C[C@@H](C)[C@@H](CN(C)S(=O)(=O)c1cccs1)OCCCC[C@H](C)O2,.,8,.,.
Cc1ccc(S(=O)(=O)Nc2ccccn2)c(C)c1,16,-1,4,.
COc1ccc(C(=O)N2N=C(c3ccc(NS(C)(=O)=O)cc3)CC2c2cccs2)cc1 (stereo not drawn),22,-16,51*,5
O=C(c1cc(C(=O)NCCc2ccccc2)c(=O)n(CCc2ccccc2)c1)c1cc(Cl)ccc1O,66*,12,14,1
O=C(Nc1ccc(S(=O)(=O)NC2=NCCCCC2)cc1)c1ccc(Cl)c([N+](=O)[O-])c1,12,8,14,.
CC=Cc1ccc2n(c1=O)C[C@H]1[C@H](CO)[C@@H](C(=O)NCC3CC3)[C@@H]2N1CCC (mixture of isomers),.,-3,.,.
CCOc1ccc(-c2csc(/C(C#N)=C\c3ccc(O)c([N+](=O)[O-])c3)n2)cc1,104*,10,71*,-2
CCCNC(=O)N1C[C@H](O)COC[C@@H]2O[C@@H](CC(=O)N3CCN(C)CC3)CC[C@H]21,.,8,.,.
COc1ccc(C2=NO[C@@H]3C(=O)N(c4ccc5c(c4)OCCO5)C(=O)[C@H]23)cc1OC,81*,.,69*,5
COc1ccc(CNC(=O)Nc2nnc([C@@H]3C[C@H](O)[C@@H](CO)O3)s2)cc1,63*,14,6,.
c1ccc(CNc2ncnc3ccccc23)cc1,52*!,29,28,2
CCCN1C[C@H](C)[C@H](OC)CN(C)C(=O)c2cc(NC(=O)c3cccc(F)c3)ccc2OC[C@H]1C,.,-8,.,.
C[C@H]1CN([C@@H](C)CO)C(=O)Cc2cc(NS(=O)(=O)c3cn(C)cn3)ccc2O[C@H]1CN(C)Cc1ccc(C(=O)Nc2ccccc2N)cc1,.,-2,.,.
CN(c1ccc(O)cc1)c1nc(-c2ccccc2)cs1,55*,-63,-44,-2
SMILES,TWEAK Fn14 block,LGR2 antag,TROY signal inh,HSP90 refold inh
O=C(C1CCCCC1)N1C[C@@H]2[C@H](c3ccccc31)[C@H](CO)N2C(=O)c1ccccc1F,.,2,.,.
CCN(CC)C(=O)c1cccc(-c2csc(C(C)(O)c3cccc(F)c3)n2)c1 (stereo not drawn),53*,20,38,.
COc1cccc(CNC(=O)[C@@H]2[C@@H](CO)[C@@H]3Cn4c(ccc(-c5ccncc5)c4=O)[C@@H]3N2C)c1,.,-23,.,.
COc1ccc(-n2c(Cc3cccn3C)nnc2SCC(=O)Nc2ccc(Cl)cc2)cc1,50*,-4,15,2
O=C(NNc1nc2ccc(Cl)cc2s1)c1cc(-c2cccs2)nc2ccccc12,58*,.,39,0
O=C1CCCc2nc3c(cc21)C(O)Oc1ccccc1-3 (stereo not drawn),18,11,17,-2
NC(=O)N/N=C/c1cn(-c2ccccc2)nc1-c1cccnc1,.,.,.,6
CC1CCC/C(=C\Nc2ccc(O)cc2)C1=O (stereo not drawn),14,.,-1,4
CC(C)(C)n1nc2c(c1NC(=O)c1ccc(Cl)c([N+](=O)[O-])c1)CS(=O)(=O)C2,54*,-13,49,-5
COCC(=O)Nc1ccc2c(c1)C(=O)N(C)[C@H]1CC[C@H](CC(=O)NCC3CC3)O[C@H]1CO2,.,-4,.,.
OC[C@@H]1CN(Cc2ccc(-c3ccccc3)cc2)C[C@H](n2cnc3c(Nc4ccccc4)ncnc32)O1,92*,13,39,.
O=C(NCCN1CCCCC1)[C@H]1[C@H](CO)[C@H]2Cn3c(cccc3=O)[C@@H]1N2C(=O)C1CCCCC1,.,20,.,.
CCn1c(C)nc2cc(C(=O)NNC(=O)c3ccc(Cl)nc3)ccc21,-3,-5,11,2
C=CCn1c(SCC(=O)Nc2sccc2C(N)=O)nc2ccc(Cl)cc2c1=O,73*,.,49,0
CCn1c(SCC(=O)c2ccccc2)nc2ccccc2c1=O,-1,-6,-1,3
O=C(OCCC12CC3CC(CC(C3)C1)C2)c1ccc(NCc2cc(O)ccc2O)cc1,98*,-22,-3,.
CCN(CC)c1ccc2cc(C(=O)Nc3ccccn3)c(=O)oc2c1,87*,.,53*,1
COCC(=O)Nc1ccc2c(c1)OC[C@H](C)NC[C@H](C)[C@@H](OC)CN(C)C2=O,.,14,.,.
O=C(CSc1ncccc1-c1nc2ccccc2[nH]1)N1CCCCC1,58*,22,45,5
CN1C2CCC1/C(=C\c1ccc(F)cc1)C(=O)/C2=C/c1ccc(F)cc1,65*,10,-14,2
C/C=C/c1ccc2c(c1)O[C@@H](CN(C)C(=O)CC)[C@H](C)CN([C@@H](C)CO)S2(=O)=O,.,6,.,.
CO[C@@H]1CN(C)C(=O)c2cc(NC(=O)Nc3cccc(F)c3)ccc2OC[C@H](C)NC[C@H]1C,.,10,.,.
C[C@@H]1CCCCO[C@@H](CN(C)C(=O)Nc2cccc3ccccc23)[C@@H](C)CN([C@@H](C)CO)C(=O)c2cc(NC(=O)Nc3ccc(C(F)(F)F)cc3)ccc2O1,.,-26,.,.
CCC(=O)N[C@@H]1CC[C@H](CC(=O)NCc2ccccc2F)O[C@H]1CO,.,-3,.,.
NC(=O)c1cc([N+](=O)[O-])ccc1NCc1ccc(F)cc1,-2,-24,-55,.
O=C(N/C(=C\c1ccc([N+](=O)[O-])cc1)C(=O)N1CCCCC1)c1ccccc1,0,22,11,1
COc1ccc(S(=O)(=O)N(C)C[C@@H]2OCCCC[C@@H](C)Oc3ccc(NS(=O)(=O)c4cccs4)cc3C(=O)N([C@@H](C)CO)C[C@@H]2C)cc1,.,-8,.,.
